# Compound activity: PubChem, several laboratories
# ABHD5-PLIN5 inh: ABHD5-PLIN5 protein interaction inhibition | Split G. princeps luciferase complementation, luminescence, 4 h | Q00G26+Q8WTS1 | inhibition, % at 4 µM | actives 0.78% (n = 360,000);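 active means inhibition above the mean inhibition across every tested compound plus 3 SD, cut at about 22% in these data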
# Target sequence (Q00G26 whole entry, looked up): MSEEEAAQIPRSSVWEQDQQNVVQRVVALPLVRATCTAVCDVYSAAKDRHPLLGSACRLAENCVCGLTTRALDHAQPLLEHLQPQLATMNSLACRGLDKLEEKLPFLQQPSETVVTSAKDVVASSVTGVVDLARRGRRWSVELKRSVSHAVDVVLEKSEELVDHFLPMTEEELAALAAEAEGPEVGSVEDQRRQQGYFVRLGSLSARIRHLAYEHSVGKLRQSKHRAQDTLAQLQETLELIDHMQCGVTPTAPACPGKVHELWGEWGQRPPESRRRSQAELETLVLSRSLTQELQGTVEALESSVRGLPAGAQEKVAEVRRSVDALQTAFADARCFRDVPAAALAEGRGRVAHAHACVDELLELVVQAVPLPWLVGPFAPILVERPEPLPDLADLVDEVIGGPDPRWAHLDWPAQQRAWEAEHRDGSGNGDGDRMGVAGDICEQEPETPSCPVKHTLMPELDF
# Target sequence (Q8WTS1 whole entry, looked up): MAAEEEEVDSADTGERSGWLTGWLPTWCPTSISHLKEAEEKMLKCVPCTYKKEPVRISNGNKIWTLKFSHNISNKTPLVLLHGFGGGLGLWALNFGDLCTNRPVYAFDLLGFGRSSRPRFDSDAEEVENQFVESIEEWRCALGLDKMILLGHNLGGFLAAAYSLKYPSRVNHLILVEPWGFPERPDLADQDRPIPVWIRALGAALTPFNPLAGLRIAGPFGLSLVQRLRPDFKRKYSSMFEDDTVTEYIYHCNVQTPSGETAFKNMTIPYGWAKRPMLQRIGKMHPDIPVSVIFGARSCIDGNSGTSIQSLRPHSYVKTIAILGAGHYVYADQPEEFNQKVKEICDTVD
# HIF-2a block: blocks HIF-2a reporter activity; 786-0 RCC cells HIF-2a reporter, luciferase luminescence, overnight; inhibition, % at 18.8 µM; actives 0.72% (n = 360,000); AID 624352;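 active means inhibition of the luminescence signal of 40% or more relative to plate controls, in a single-dose primary screen at 18.75 µM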
# Peg3 promoter: Peg3 promoter activity inhibition; actives 1.7% (n = 360,000); HeLa PEG-Prom luciferase reporter, luminescence, overnight; inhibition, % at 20 µM;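 active means inhibition of at least 50% at 20 µM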
# KKLEB cytotox: counter-screen for CF NF-kB inhibitors: cytotoxicity; activity change (cytotoxicity), % at 5 µM; KKLEB CF airway cells viability, ATPlite luminescence, overnight; hits give low values; cells stimulated with P. aeruginosa culture filtrate; actives 0.36% (n = 360,000);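 active means corrected activity change at or below -50% at 5 µM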
# CF NFkB block: blocks PAF-induced NF-kB reporter in cystic fibrosis cells. inhibition, % at 5 µM. actives 0.86% (n = 360,000). KKLEB NF-kB-GFP reporter, GFP fluorescence overnight;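 active means at least 50% inhibition at 5 µM, scaled per plate between neutral and stimulator controls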;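 further: PAF is a Pseudomonas aeruginosa culture filtrate used as stimulus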
# Mdm2 MdmX PPI: inhibitors of human Mdm2/MdmX interaction; O15151+Q00987; SaOS-2 split-luciferase Mdm2/MdmX complementation, luminescence; inhibition, % at 8 µM; actives 3% (n = 330,000); AID 485346;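 active means inhibition of at least 50% at 8 µM in the primary screen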
# ABHD5-PLIN5 conf: ABHD5-PLIN5 interaction inhibition, confirmed; shares compounds with ABHD5-PLIN5 inh; biochemical ABHD5-PLIN5 interaction, luminescence; inhibition, % at 4 µM; actives 67% (n = 2,200); in the data active means inhibition above about 23%
# HNF4 split-luc: counter-screen for ABHD5-PLIN5 inhibitors: HNF4 split-luciferase; shares compounds with ABHD5-PLIN5 inh; HNF4 dimerization, luminescence, biochemical; inhibition, % at 4 µM; actives 77% (n = 2,200); AID 651674;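 active means mean inhibition across replicate wells exceeding the computed hit threshold, cut at about 13% in these data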;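 further: light from luciferase halves that rejoin when HNF4 fusion proteins dimerize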
# HIF-2a conf: confirmation of HIF-2a inhibitors | shares compounds with HIF-2a block | inhibition, % at 18.8 µM | actives 56% (n = 1,800) | AID 651580 | 786-0 RCC cells, HIF-2a luciferase reporter luminescence, overnight;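 active means mean inhibition across four replicates of at least 40 percent at the single tested concentration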
# HIF-1a counter: counter-screen for HIF-2a inhibitors: HIF-1a inhibition in MiaPaCa-2 cells; shares compounds with HIF-2a block; actives 72% (n = 1,800); MiaPaCa-2 HIF-1a luciferase reporter, desferoxamine, overnight; inhibition, % at 18.8 µM;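 active means mean inhibition of the reporter signal across four replicates at the single tested dose of 50% or more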
# Hits are given with their value; i = inactive; nt = not tested or not shown. Hits are enriched below; roughly 4.6% of the tested compounds scored in any of these assays.
SMILES,ABHD5-PLIN5 inh,HIF-2a block,Peg3 promoter,KKLEB cytotox,CF NFkB block,Mdm2 MdmX PPI,HIF-2a conf,HIF-1a counter,others
CCNC(=O)C1CCCN(C(=O)c2ccccc2OC(F)(F)F)CC1 (stereo not drawn),i,i,i,i,i,nt,nt,nt,
CC(=O)N(C(C)=O)c1ccc(Oc2ccc(Oc3ccc(N(C(C)=O)C(C)=O)cc3)cc2)cc1,i,68,i,i,i,nt,87,i,
Cc1ccc(C(=O)Nc2ccc3ncccc3c2)cc1,i,43,i,-64,i,i,51,i,
Cc1ccc(C(=O)c2c(NC(=O)CSc3nnc(N)s3)sc3c2CCCC3)cc1,i,61,i,i,i,i,i,63,
CCN1C(=O)[C@@H]2[C@@H](c3ccc(-c4ccc(Cl)c(Cl)c4)cc3)N3CCCC[C@@]3(C(=O)OC)[C@@H]2C1=O,i,i,i,i,i,i,nt,nt,
CCCn1c(C)cc(C(=O)COC(=O)c2ccc[nH]c2=O)c1C,i,42,i,i,i,i,i,i,
O=C(Nc1ccc(NC(=O)c2cccs2)cc1)c1ccc2c(c1)OCCO2,i,47,i,i,i,i,45,i,
O=C(CCCc1nc(-c2ccccc2Cl)no1)NC1CCCC1,i,88,i,i,i,i,96,64,
CCCCCCCCCCCCCCCC[N+](C)(C)CCl,i,54,100,i,i,nt,i,75,
CCC(C(=O)NCc1ccccc1)n1c(CSCCOc2ccccc2)nc2ccccc21 (stereo not drawn),i,64,nt,nt,nt,nt,74,77,
Cc1cc(C)cc(NC(=O)c2cccc3c2C(=O)N(C2CCCCC2)C3)c1,i,i,i,i,i,i,nt,nt,
COc1cc(OC)cc(C(=O)Nc2nc(CC(=O)NCc3ccccc3OC)cs2)c1,i,i,i,i,i,i,nt,nt,
COC(=O)Cn1ccc(-c2ccc(Cl)cc2)c(C#N)c1=O,i,57,i,i,i,i,i,i,
CCC(=O)OCCNc1cc(Sc2nccn2C)c2nonc2c1[N+](=O)[O-],i,91,105,-78,89,nt,80,105,
CC1(C)CC(=O)C2=C(C1)NC1=C(C(=O)c3ccccc31)C2c1ccc(O)cc1 (stereo not drawn),i,44,i,i,i,i,i,i,
CNC(=O)c1nc(C)c(C2(C)CC(c3ccccc3)=NO2)s1 (stereo not drawn),i,i,i,i,i,i,nt,nt,
C=CS(=O)(=O)c1sc(Cl)c(N2CCOCC2)c1[N+](=O)[O-],43,66,106,i,i,nt,75,i,ABHD5-PLIN5 conf=100;HNF4 split-luc=111
CCc1cc(C(=O)N(CC)CC(=O)Nc2ccc(OC)cc2)sc1C,i,i,i,i,i,i,nt,nt,
Cc1ccc(S(=O)(=O)Nc2cc(C)cn(Cc3ccc(F)cc3)c2=O)cc1,i,i,i,i,i,i,nt,nt,
COc1ccc(C(C(=O)NC2CCCC2)n2c(CSCCOc3ccccc3)nc3ccccc32)cc1 (stereo not drawn),i,43,nt,nt,nt,nt,74,63,
c1ccc(-c2csc(Nc3ccc4c(c3)OCCO4)n2)cc1,i,i,i,i,i,i,nt,nt,
COc1ccc(NC(=S)NC(NC(=O)/C=C/c2ccccc2)C(Cl)(Cl)Cl)cc1 (stereo not drawn),i,66,53,i,i,i,i,i,
C=C1C(=O)[C@]23C[C@H]1CCC2[C@]1(C)CCC[C@@](C)(C(=O)O)C1C[C@@H]3O (stereo partly drawn),51,88,99,-83,93,nt,91,104,ABHD5-PLIN5 conf=46;HNF4 split-luc=102
O=C(O)c1cc(S(=O)(=O)O)cc(Nc2c3ccccc3nc3ccccc23)c1O,i,i,i,i,i,i,nt,nt,
COc1ccc(N2C(=O)C(C)(C)C2c2c(O)ccc3ccccc23)cc1 (stereo not drawn),i,i,i,i,i,i,nt,nt,
SMILES,ABHD5-PLIN5 inh,HIF-2a block,Peg3 promoter,KKLEB cytotox,CF NFkB block,Mdm2 MdmX PPI,HIF-2a conf,HIF-1a counter,others
O=C(Nc1cccc(Cl)c1Cl)c1csc([C@H]2C[C@H](O)[C@@H](CO)O2)n1,i,i,i,i,i,nt,nt,nt,
Cc1ccc(Cl)c(NC(=O)COC(=O)c2ccccc2C(=O)c2ccc(Cl)c([N+](=O)[O-])c2)c1Cl,i,97,100,-99,94,nt,i,108,
CS(=O)(=O)c1ncc(Cl)c(C(=O)Nc2ccc3ccccc3c2)n1,77,95,106,-100,89,nt,97,91,
N#Cc1ccc(CN2CCN(C(=O)CCNS(=O)(=O)c3ccc(F)c(Cl)c3)CC2)cc1,i,i,i,i,i,i,nt,nt,
CN(CC(=O)Nc1c(Cl)cccc1Cl)C(=O)c1cc(-c2cccs2)nn1-c1ccccc1,i,i,i,i,i,i,nt,nt,
CC(C)(C)c1ccc(CC(=O)N2CCC2(C)C(=O)Nc2cnc3ccccc3c2)cc1 (stereo not drawn),i,i,i,i,i,nt,nt,nt,
O=C(CCCc1ccccc1)Nc1cccc(C(=O)O)c1,i,55,i,i,i,i,59,i,
Cc1nnc(NC(=O)c2ccc(F)c(S(=O)(=O)N3CCOCC3)c2)s1,i,i,i,i,i,i,nt,nt,
Cc1ccc(S(=O)(=O)N(C)c2ccc(C(=O)N(CC(C)C)C3CCS(=O)(=O)C3)cc2)cc1 (stereo not drawn),i,i,i,i,i,i,nt,nt,
CC1CCC(C(C)C)C(OC(=O)COC(=O)c2cccn2C)C1 (stereo not drawn),i,i,i,i,i,i,nt,nt,
CC[N+]1(C)CCC(O)(/C=C/c2ccccc2)C(C(=O)/C=C/c2ccccc2)C1 (stereo not drawn),45,90,97,i,i,nt,46,103,ABHD5-PLIN5 conf=93;HNF4 split-luc=109
CCC(=O)N1CCN(c2ccc(NC(=O)c3ccc([N+](=O)[O-])o3)cc2Cl)CC1,i,94,114,-58,86,nt,51,90,
COc1ccc(/C=N/NC(=O)c2ccc(Br)cc2)c(OC)c1,i,i,i,i,i,i,nt,nt,
O=S(=O)(NCC1CCC(NS(=O)(=O)c2c(F)cccc2F)CC1)c1ccc2c(c1)OCCO2 (stereo not drawn),i,i,i,i,i,i,nt,nt,
CCOc1ccc(C)cc1-n1nc2ccccc2n1,i,i,i,i,i,i,nt,nt,
COCCn1c(C)cc(C(=O)COC(=O)c2n[nH]c3ccccc23)c1C,i,47,i,-59,i,i,45,i,
Cc1[nH]nc2c1C(c1ccc(O)cc1)C1=C(CC(C)(C)CC1=O)N2 (stereo not drawn),i,i,i,i,i,i,nt,nt,
